In PubChem BioAssay (NCI):
Compounds without any hit were thinned out: in the full panel of roughly 83,000, 20% have a hit.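 48-hour exposure, single concentration, 96-well plates; percent growth endpoint where 0 means no net growth. Active: below 10.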 Unmarked numbers belong to inactive results. The source made the active and inactive calls.

Assays:
Assay in all cases: NCI-60 one-dose screen, 48 h (100 = growth as untreated, 0 = no growth, -100 = all killed)
Details in all cases: 10 µM unless noted
DU-145 prostate = test system: DU-145 prostate
K-562 leukemia = test system: K-562 leukemia
MALME-3M melanoma = test system: MALME-3M melanoma
MDA-MB-231 breast = test system: MDA-MB-231 breast
RXF 393 renal = test system: RXF 393 renal
SF-268 CNS = test system: SF-268 CNS
SF-295 CNS = test system: SF-295 CNS
SF-539 CNS = test system: SF-539 CNS
UACC-257 melanoma = test system: UACC-257 melanoma
M14 melanoma = test system: M14 melanoma
HCT-15 colon = test system: HCT-15 colon
HT29 colon = test system: HT29 colon
SNB-75 CNS = test system: SNB-75 CNS
SNB-19 CNS = test system: SNB-19 CNS
U251 CNS = test system: U251 CNS
PC-3 prostate = test system: PC-3 prostate
SK-MEL-5 melanoma = test system: SK-MEL-5 melanoma
UACC-62 melanoma = test system: UACC-62 melanoma
LOX IMVI melanoma = test system: LOX IMVI melanoma
SK-MEL-28 melanoma = test system: SK-MEL-28 melanoma

Structure (SMILES)	growth (DU-145 prostate)	growth (K-562 leukemia)	growth (MALME-3M melanoma)	growth (MDA-MB-231 breast)	growth (RXF 393 renal)	growth (SF-268 CNS)	growth (SF-295 CNS)	growth (SF-539 CNS)	growth (UACC-257 melanoma)	growth (M14 melanoma)	growth (HCT-15 colon)	growth (HT29 colon)	growth (SNB-75 CNS)	growth (SNB-19 CNS)	growth (U251 CNS)	growth (PC-3 prostate)	growth (SK-MEL-5 melanoma)	growth (UACC-62 melanoma)	growth (LOX IMVI melanoma)	growth (SK-MEL-28 melanoma)
CC(C)n1cc(C2=C(c3cccc4ccccc34)C(=O)NC2=O)c2cc(Br)ccc21	71%	34.8%	122%	91.2%	24.4%	67.5%	63.9%	60.9%	111%	76.1%	43.1%	43.1%	38.6%	82.6%	60.4%	57.8%	-0.736% (active)	60%	1.07% (active)	90.7%
CC(=O)Oc1ccccc1C(=O)N(Cc1ccc2c(Cl)cc(Cl)c(O)c2n1)c1ccccc1	50.1%	22.5%	69.3%	68.8%	60.7%	39.8%	33.2%	59%	78.6%	51%	23.8%	89.4%	51.2%	42%	27.6%	34%	41.5%	29.3%	38.5%	58.3%
O=C1c2ccccc2-c2c1c1ccncc1c(=O)n2CCCn1ccnc1	58.6%	20.5%	98%	73.8%	55.6%	38.7%	56.2%	31.6%	93.5%	63.3%	40.8%	21%	50.3%	41.5%	20.4%	38%	28.5%	39.7%	6.42% (active)	88.3%
CCN(CC)CCCNC(=O)c1c2c(n3ccccc13)C(=O)c1ncccc1C2=O	-94.9% (active)	-33.7% (active)	-93% (active)	-0.531% (active)	-35.9% (active)	-3.91% (active)	-22.1% (active)	-63% (active)	-90.1% (active)	-84.1% (active)	-73.6% (active)	-28.5% (active)	-87.2% (active)	-71.3% (active)	-83.8% (active)	-19.8% (active)	-99.2% (active)	-53.8% (active)	-71.2% (active)	22.8%
Cc1ccc(S(=O)(=O)c2nc(-c3ccccc3)oc2S(C)=O)cc1 (stereo not given)	47.3%	-31.1% (active)	-76.8% (active)	4.23% (active)	-33.4% (active)	55.9%	84.3%	-22% (active)	46.5%	-80.6% (active)	-53.1% (active)	-31.8% (active)	66.7%	68.9%	45.1%	22.3%	44.4%	50.6%	-87.7% (active)	-63.2% (active)
CCOC(=O)CC1CSC(N/N=C(/C)c2cccc(C(F)(F)F)c2)=N1 (stereo not given)	102%	80.6%	95.3%	94.4%	109%	100%	93.5%	103%	87.9%	101%	93.8%	94.3%	98.3%	106%	98.4%	97.8%	105%	97.1%	104%	107%
CO[C@H]1CC(c2ccc[nH]2)=N[C@]12O[C@@H](C)C[C@@H]1CCCCCCCc3ccc([nH]3)[C@H]12	30.3%	21.3%	-14.5% (active)	14.1%	52.7%	48.6%	17.4%	20%	13.2%	13.2%	10.4%	12.3%	3.5% (active)	55.4%	19.7%	42.2%	-38.4% (active)	-47.8% (active)	-45.1% (active)	38.6%
COC(=O)[C@@H](Cc1c[nH]c2ccccc12)NC(=O)[C@H](Cc1ccccc1)NCc1ccncc1	108%	102%	86.5%	93.2%	103%	96.9%	106%	103%	79.4%	103%	110%	87.5%	93%	93.3%	92.7%	78.5%	102%	95.3%	95%	122%
C=CCn1c(SCC(=O)Nc2ccc(C(=O)/C=C/c3cc(OC)c(OC)c(OC)c3)cc2)nnc1-c1cc(-c2ccc(S(N)(=O)=O)cc2)nc2ccccc12	105%	48.2%	97.1%	83.1%	64.6%	94.6%	99%	86.6%	96.1%	95.6%	97.7%	98.1%	77.2%	74.2%	58.9%	84.1%	87.6%	74.7%	73%	103%
CN(C)c1ccc(/C=C/C2=[N+](C)c3ccccc3C2(C)C)cc1	25.3%	14.2%	-6.64% (active)	3.11% (active)	39.9%	20.9%	0.915% (active)	16.9%	12.6%	18.4%	39.5%	12.5%	36.3%	13.2%	19.2%	4.64% (active)	-4.87% (active)	9.39% (active)	15.2%	35.4%
Cc1c(-c2cnc3ccc(Cl)cc3c2C(=O)O)nnn1-c1ccc(Cl)cc1	114%	101%	99.6%	85.8%	122%	111%	97.7%	99.6%	95.9%	69.8%	104%	101%	95.3%	93.1%	97.3%	98.5%	106%	82.5%	98.8%	105%
CCN1C(=O)N(CC)C2C1NN=c1s/c(=C\c3ccc([N+](=O)[O-])cc3)c(=O)n12 (stereo not given)	19.9%	9.56% (active)	45.7%	18.5%	2.89% (active)	71.5%	13.2%	-7.87% (active)	31.1%	12%	16.3%	5.2% (active)	0.315% (active)	31.6%	20.8%	32.6%	27.6%	27.7%	36.8%	64.1%
Cc1ccc(C2(C)NC(=O)N(CC(=O)Nc3cccc(C)c3)C2=O)cc1 (stereo not given)	110%	112%	100%	99.4%	101%	104%	107%	103%	101%	110%	94.4%	96.6%	77.1%	102%	99.1%	60.1%	98.3%	84%	96.3%	107%
COc1ccc(C(=O)/C=C/Nc2cc(-c3ccccc3)nn2-c2ccccc2)cc1	99.7%	80.8%	100%	93.4%	85.5%	90.2%	95.2%	95.2%	90.8%	93%	88.1%	99.4%	94%	92%	93.2%	86.8%	93%	72.2%	92.9%	99.5%
